Results reported in publication PMC5540273 (PLoS ONE, 2017).

How the values were obtained:
Conditions in all cases: concentration: 1 μM, replicates: in singlicate; n = 1
ERN1 = tested on: ERN1
FAK = tested on: T1, FAK
T1 construct: gene PTK2

FER = tested on: FER
FES = tested on: FES
FGFR1 = tested on: FGFR1
FGFR2 = tested on: FGFR2
FGFR3 = tested on: FGFR3
FGFR4 = tested on: FGFR4
FGR = tested on: FGR
FLT1 = tested on: FLT1
FLT3-autoinhibited = tested on: FLT3-autoinhibited
FLT3 = tested on: FLT3
FLT4 = tested on: FLT4
FRK = tested on: FRK
FYN = tested on: FYN
GAK = tested on: GAK
GCN2(Kin.Dom.2,S808G) = tested on: T2, GCN2(Kin.Dom.2,S808G)
T2 construct: gene EIF2AK4

GRK1 = tested on: GRK1
GRK2 = tested on: T3, GRK2
T3 construct: gene ADRBK1

GRK3 = tested on: T4, GRK3
T4 construct: gene ADRBK2
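Further: KINOMEscan kinase panel screen.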

| Compound | %Inh (ERN1) [%] | %Inh (FAK) [%] | %Inh (FER) [%] | %Inh (FES) [%] | %Inh (FGFR1) [%] | %Inh (FGFR2) [%] | %Inh (FGFR3) [%] | %Inh (FGFR4) [%] | %Inh (FGR) [%] | %Inh (FLT1) [%] | %Inh (FLT3-autoinhibited) [%] | %Inh (FLT3) [%] | %Inh (FLT4) [%] | %Inh (FRK) [%] | %Inh (FYN) [%] | %Inh (GAK) [%] | %Inh (GCN2(Kin.Dom.2,S808G)) [%] | %Inh (GRK1) [%] | %Inh (GRK2) [%] | %Inh (GRK3) [%] |
| --- | --- | --- | --- | --- | --- | --- | --- | --- | --- | --- | --- | --- | --- | --- | --- | --- | --- | --- | --- | --- |
| O=c1cc(N2CCOCC2)nc2n(Cc3cccc(C(F)(F)F)c3)ccn12 [GSK2297543] | 6 | 0 | 34 | 0 | 11 | 0 | 19 | 1 | 17 | 17 | 12 | 0 | 0 | 0 | 42 | 0 | 0 | 0 | 0 | 0 |
| Nc1nccc(-c2c(-c3ccc(F)cc3)ncn2C2CCN(CC(F)(F)F)CC2)n1 [SB-236560] | 0 | 0 | 4 | 0 | 0 | 0 | 0 | 0 | 0 | 9 | 0 | 18 | 21 | 1 | 0 | 15 | 48 | 18 | 16 | 0 |
| CC(C)(C)n1cnc2c(N)ncnc21 [SKF-97359] | 0 | 0 | 45 | 0 | 0 | 0 | 0 | 0 | 8 | 7 | 0 | 19 | 0 | 0 | 0 | 0 | 29 | 0 | 39 | 24 |
| COc1ccc(Nc2nccc(N3CCC(NC(=O)Nc4cccc(C(C)=O)c4)C3)n2)cc1 (stereo not drawn) [GSK1379731] | 0 | 0 | 12 | 1 | 3 | 0 | 2 | 30 | 20 | 33 | 0 | 34 | 4 | 0 | 1 | 0 | 0 | 0 | 0 | 4 |
| CN1c2ccc(NCc3ccc(F)cc3)cc2-c2c(cnn2C)S1(=O)=O | 0 |  | 0 | 4 | 2 | 2 | 0 | 0 | 0 | 0 | 24 | 12 | 0 | 10 | 12 | 0 | 0 | 11 | 0 | 0 |
| Cl.Oc1cccc(Nc2ccnc3cc(-c4ccncc4)ccc23)c1 [GW494601] | 21 | 0 | 23 | 0 | 59 | 0 | 12 | 12 | 98.1 | 94.4 | 3 | 28 | 97.4 | 97.6 | 95.7 | 76 | 0 | 0 | 0 | 36 |
| O=C1Cc2cc(Nc3nc(NCc4cccc(S(=O)(=O)C(F)(F)F)c4)ncc3C(F)(F)F)ccc2N1 | 0 | 0 | 0 | 7 | 0 | 1 | 5 | 0 | 0 | 0 | 0 | 0 | 0 | 0 | 0 | 8 | 28 | 0 | 30 | 22 |
| Cn1ccc2ncnc(Oc3ccc(NC(=O)Nc4ccncc4)c(Cl)c3)c21 | 0 | 0 | 0 | 0 | 0 | 0 | 0 | 0 | 5 | 0 | 0 | 0 | 0 | 0 | 0 | 0 | 11 | 7 | 0 | 0 |
| C[C@@H](Oc1cc(-n2cnc3ccc(NC(=O)NC(C)(C)C)cc32)sc1C(N)=O)c1ccccc1Cl [GSK346294] | 13 | 0 | 43 | 0 | 13 | 0 | 30 | 14 | 8 | 46 | 0 | 0 | 1 | 10 | 6 | 0 | 0 | 0 | 0 | 34 |
| CN1c2ccc(CNc3ccc(F)cc3)cc2-c2c(cnn2C)S1(=O)=O | 0 |  | 25 | 0 | 0 | 0 | 0 | 9 | 0 | 0 | 0 | 36 | 0 | 1 | 4 | 0 | 15 | 10 | 0 | 0 |
| c1ccc(-c2cc(-c3c[nH]nc3-c3ccccn3)ccn2)cc1 [GW576604] | 0 | 6 | 13 | 0 | 0 | 0 | 0 | 67 | 9 | 46 | 0 | 0 | 0 | 0 | 20 | 78 | 1 | 0 | 0 | 17 |
| CN(C1=C(c2ccccc2)C(=O)NC1=O)c1ccccc1 [SB-334860] | 20 | 0 | 19 | 0 | 0 | 0 | 24 | 18 | 17 | 0 | 3 | 0 | 20 | 2 | 39 | 7 | 0 | 9 | 8 | 7 |
| c1ccc(-c2n[nH]cc2-c2ccnc3ccccc23)nc1 [GW271431] | 0 | 0 | 31 | 0 | 6 | 0 | 13 | 11 | 26 | 47 | 5 | 3 | 25 | 10 | 43 | 79 | 3 | 0 | 0 | 34 |
| Cc1c2ccc(N(C)c3ccnc(Nc4cccc(S(N)(=O)=O)c4)n3)cc2nn1Cc1ccccc1.Cl.Cl [GW787226] | 0 | 0 | 63 | 36 | 65 | 85 | 59 | 19 | 57 | 98.9 | 29 | 98.5 | 99.9 | 65 | 75 | 0 | 62 | 0 | 0 | 0 |
| O=C(NCCCN1CCOCC1)c1cccc(Nc2nccc(Nc3ccc(Oc4ccccc4)cc3)n2)c1 [GW663929] | 21 | 0 | 19 | 16 | 0 | 0 | 30 | 54 | 93.4 | 30 | 33 | 90.7 | 4 | 48 | 93.5 | 33 | 36 | 8 | 0 | 20 |
| CC(=O)Nc1ccc(COc2ccc(Nc3ccnc4cc(-c5ccccn5)ccc34)cc2)cc1.Cl [GW440148] | 17 | 1 | 0 | 13 | 0 | 0 | 14 | 0 | 36 | 99.2 | 38 | 98 | 99.9 | 0 | 47 | 8 | 0 | 0 | 0 | 17 |

| Compound | %Inh (ERN1) [%] | %Inh (FAK) [%] | %Inh (FER) [%] | %Inh (FES) [%] | %Inh (FGFR1) [%] | %Inh (FGFR2) [%] | %Inh (FGFR3) [%] | %Inh (FGFR4) [%] | %Inh (FGR) [%] | %Inh (FLT1) [%] | %Inh (FLT3-autoinhibited) [%] | %Inh (FLT3) [%] | %Inh (FLT4) [%] | %Inh (FRK) [%] | %Inh (FYN) [%] | %Inh (GAK) [%] | %Inh (GCN2(Kin.Dom.2,S808G)) [%] | %Inh (GRK1) [%] | %Inh (GRK2) [%] | %Inh (GRK3) [%] |
| --- | --- | --- | --- | --- | --- | --- | --- | --- | --- | --- | --- | --- | --- | --- | --- | --- | --- | --- | --- | --- |
| Fc1ccc(-c2ncn(CCCN3CCOCC3)c2-c2cccnc2)cc1 [SB-211743] | 18 | 0 | 21 | 0 | 0 | 0 | 2 | 0 | 0 | 8 | 0 | 9 | 0 | 0 | 0 | 2 | 8 | 16 | 0 | 7 |
| O=c1cc(N2CCOCC2)nc2n(Cc3cccc(Cl)c3Cl)c(C3CC3)nn12 [GSK2358994] | 0 | 0 | 3 | 15 | 0 | 1 | 0 | 0 | 9 | 6 | 0 | 10 | 10 | 0 | 6 | 11 | 0 | 0 | 0 | 0 |
| O=C(c1ccc(-c2cc(-c3c[nH]nc3-c3ccccn3)ccn2)cc1)N1CCOCC1 [GW812171] | 54 | 0 | 0 | 0 | 4 | 0 | 0 | 0 | 0 | 0 | 0 | 1 | 0 | 0 | 0 | 34 | 0 | 26 | 0 | 20 |
| Cc1cccc(-c2nc(Nc3ccc4ncsc4c3)c3ccccc3n2)n1 [GW867588] | 38 | 3 | 0 | 13 | 0 | 0 | 0 | 0 | 17 | 0 | 12 | 2 | 0 | 0 | 4 | 0 | 4 | 0 | 9 | 0 |
| COCCNC(=O)c1ccc(-c2cc(C(=O)NC3CC3)cc(F)c2C)cc1 [GW868318] | 38 | 3 | 1 | 32 | 17 | 3 | 7 | 3 | 32 | 7 | 0 | 15 | 5 | 32 | 2 | 0 | 12 | 32 | 0 | 18 |
| COc1ccc(COc2cc(-n3cnc4ccccc43)sc2C(N)=O)cc1 [GSK1024304] | 2 | 0 | 6 | 16 | 0 | 0 | 1 | 0 | 10 | 24 | 0 | 4 | 1 | 0 | 16 | 17 | 0 | 0 | 0 | 10 |
| N#Cc1ccc(-c2cc(-c3c[nH]nc3-c3ccccn3)ccn2)cc1 [GW693028] | 0 | 0 | 7 | 4 | 0 | 0 | 0 | 12 | 21 | 0 | 0 | 0 | 0 | 25 | 0 | 69 | 0 | 0 | 0 | 70 |
| Fc1ccc(-c2nn3c(OCC(F)(F)F)cccc3c2-c2ccncc2)cc1 [GW514784] | 0 | 0 | 13 | 7 | 0 | 0 | 0 | 0 | 18 | 35 | 0 | 4 | 0 | 5 | 0 | 85 | 0 | 0 | 0 | 45 |
| N#Cc1c(N2CCOCC2)sc(-c2ccn[nH]2)c1-c1ccc(Cl)cc1 | 4 | 0 | 11 | 27 | 7 | 12 | 0 | 0 | 22 | 0 | 12 | 0 | 0 | 0 | 0 | 0 | 0 | 15 | 0 | 25 |
| O=C(NCCNc1ccnc(Nc2ccc(F)cc2)n1)c1cc2ccccc2s1 [GSK1379874] | 54 | 0 | 16 | 0 | 0 | 62 | 6 | 0 | 15 | 19 | 0 | 0 | 9 | 6 | 0 | 0 | 0 | 0 | 0 | 0 |
| CCc1nc(-c2cccc(C)c2)c(-c2ccnc(NCc3ccccc3)c2)s1 | 16 | 0 | 0 | 6 | 0 | 8 | 0 | 0 | 8 | 0 | 18 | 0 | 0 | 0 | 0 | 11 | 11 | 9 | 0 | 6 |
| O=C(Nc1cccc(-c2nn3ncccc3c2-c2ccnc(Nc3cccc(C(F)(F)F)c3)n2)c1)c1c(F)cccc1F [GSK299495] | 15 | 0 | 24 | 0 | 0 | 0 | 0 | 0 | 95.5 | 91.5 | 0 | 41 | 40 | 88 | 62 | 1 | 8 | 6 | 0 | 33 |
| Cc1nnc(-c2ccc(C)c(-c3ccc(C(=O)Nc4ccc(NS(C)(=O)=O)cc4)cc3)c2)o1 [GW702865] | 0 | 0 | 4 | 0 | 0 | 0 | 11 | 0 | 24 | 25 | 0 | 0 | 8 | 0 | 17 | 0 | 10 | 0 | 0 | 0 |
| COc1ccc(CNC(=O)NC2CCN(c3ccnc(Nc4ccc(OC)cc4)n3)C2)cc1 (stereo not drawn) [GSK1379727] | 0 | 0 | 8 | 1 | 0 | 7 | 18 | 0 | 26 | 5 | 0 | 7 | 0 | 0 | 38 | 0 | 11 | 0 | 0 | 48 |
| Cc1cccc(-c2nc(-c3ccc(S(C)(=O)=O)cc3)sc2-c2ccncc2)c1 | 0 | 4 | 14 | 37 | 26 | 1 | 0 | 0 | 45 | 0 | 2 | 14 | 8 | 0 | 0 | 5 | 0 | 0 | 0 | 3 |
